The nature of assay [1]: inhibitors of TNFa-induced NFkB p65 translocation, primary screen, imaging, HUVEC, MLSMR starter and 10KST1 sets (AID 438;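 active = inhibition above 20% together with a positive visual image hit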;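 also: compound added about 3h40 before a 20 min TNFalpha stimulation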;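 as to inhibition: signal is the nuclear over cytoplasmic p65 intensity ratio per well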). The note with it: HUVEC TNFa-induced p65 nuclear translocation; cell count: measured here: nuclei count (cytotoxicity indicator), at 2.08 µM; inhibition: at 2 µM, stronger effect = higher value, 0% TNFa-plus-vehicle, 100% no-TNFa wells.
A short description of assay [2]: inhibitors of mutant huntingtin aggregation, primary screen, imaging, exon1htt(103Q)mCFP cells, high-content imaging (AID 483).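 Also: compound exposure lasted 3 days before fixation.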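 As to nuclei count: percent of the per-plate median nuclei count of sample wells.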 The note with it: exon1htt(103Q)mCFP cell line, aggregate imaging, at 2 µM; inhibition of aggregation: stronger effect = higher value; nuclei count: measured here: cell count, toxicity.
Assay [3] in a line: inhibitors of E-selectin induction by TNFa, primary screen, imaging, HUVEC, immunofluorescence, MLSMR starter and 10KST1 sets (AID 487;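 active = visually confirmed hit in the image check and inhibition above 20%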;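 as to inhibition: signal is fraction of cell area covered by stained E-selectin grains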;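 as to nuclei count: 100% = median nuclei count of all wells on the same plate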). Conditions: HUVEC TNFalpha-induced E-selectin immunofluorescence imaging, at 2 µM; inhibition: stronger effect = higher value; nuclei count: measured here: cell number, toxicity.
Assay [4] in a line: DUSP6 inhibitors restoring Erk phosphorylation by chemical complementation, primary imaging in DUSP6-transfected HeLa (AID 609;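 active = compounds giving at least 50% inhibition in the cell-based MKP-3 phosphatase rescue imaging test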;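 as to inhibition: phospho-Erk level distribution per well compared with pooled transfected vehicle control wells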). Conditions: HeLa MKP-3 transfected, phospho-Erk imaging KS statistic, at 10 µM, cells stimulated with TPA for 15 min.
The target in assay [5] is Dual specificity protein phosphatase 6 (Homo sapiens) (UniProt Q16828). Described as above. The note with it: HeLa MKP-3 transfected, phospho-Erk imaging KS statistic; at 10 µM; stronger effect = higher value; cells stimulated with TPA for 15 min.
Chain of Dual specificity protein phosphatase 6 (Homo sapiens) (Q16828 whole entry, looked up): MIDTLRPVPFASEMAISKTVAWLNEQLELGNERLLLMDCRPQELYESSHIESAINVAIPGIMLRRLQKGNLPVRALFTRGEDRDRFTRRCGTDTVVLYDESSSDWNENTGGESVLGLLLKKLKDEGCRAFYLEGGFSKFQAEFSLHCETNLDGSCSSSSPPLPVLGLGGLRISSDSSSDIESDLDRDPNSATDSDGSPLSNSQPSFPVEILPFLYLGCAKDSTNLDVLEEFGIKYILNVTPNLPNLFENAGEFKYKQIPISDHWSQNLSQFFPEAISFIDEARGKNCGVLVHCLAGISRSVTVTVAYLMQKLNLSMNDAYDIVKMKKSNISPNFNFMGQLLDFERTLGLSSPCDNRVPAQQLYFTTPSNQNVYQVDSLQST
Assay [6] has as its target Voltage-gated potassium channel subunit beta-2 (Rattus norvegicus) (UniProt P62483). The assay is described as follows: KvBeta enzyme negative modulators, primary screen, biochemical, NADPH fluorescence (AID 622;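 active = fluorescence slope higher than the sample average by over 3 SD, cut at about -0.22 in these data, passing the limit was not always enough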;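 also: slope of raw intensity against log time taken from 70 to 1610 s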). The note with it: recombinant KvBeta, 4-cyanobenzaldehyde reduction, at 10 µM, stronger effect = higher value.
The target is the same in assay [7]. Nature of the assay: KvBeta positive modulators, primary screen, biochemical, NADPH fluorescence (AID 623;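 active = NADPH fluorescence slope more negative than the mean of all samples by about 3 SD, 99.7% confidence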;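 also: fluorescence intensity change per second fitted from 20 to 320 s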). Conditions: Recombinant KvBeta, NADPH fluorescence decrease slope, 10 min; at 10 µM; stronger effect = lower value.
The target of assay [8] is Alpha-2C adrenergic receptor (Homo sapiens) (UniProt P18825). The assay is described as follows: modulators of alpha2C/GIRK thallium flux, primary screen, cell-based, HEK293 alpha2C/GIRK1/2 (AID 624;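 active = fluorescence slope after compound addition differing from the mean of all screened samples at 99.7% confidence, in either direction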;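 also: slope of fluorescence ratio to pre-addition baseline per second over 15 to 24 s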). Conditions: thallium flux BTC fluorescence, at 10 µM, actives lie on both sides.
Chain of Alpha-2C adrenergic receptor (Homo sapiens) (P18825 whole entry, looked up): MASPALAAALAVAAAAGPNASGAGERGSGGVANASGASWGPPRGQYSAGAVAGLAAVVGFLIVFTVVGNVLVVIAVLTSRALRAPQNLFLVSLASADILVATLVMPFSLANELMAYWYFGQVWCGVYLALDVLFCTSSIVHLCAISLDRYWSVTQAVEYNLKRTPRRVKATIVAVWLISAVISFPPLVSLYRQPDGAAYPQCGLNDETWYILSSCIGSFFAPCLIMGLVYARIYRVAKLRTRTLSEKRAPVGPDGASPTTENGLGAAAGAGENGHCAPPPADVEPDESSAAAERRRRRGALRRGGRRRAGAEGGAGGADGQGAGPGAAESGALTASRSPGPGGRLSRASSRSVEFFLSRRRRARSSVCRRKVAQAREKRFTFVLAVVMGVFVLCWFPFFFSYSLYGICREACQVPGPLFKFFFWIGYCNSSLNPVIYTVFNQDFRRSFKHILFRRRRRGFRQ
Assay [9] can be described thus: inhibitors of larval lipid processing in zebrafish, primary screen, whole organism, PED6 fluorescence, gall bladder and intestine (AID 686;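 active = a full or partial loss of lipid-probe fluorescence in the fish gall bladder, intestine or both, judged by eye; inactive = no fluorescence loss, or compound toxic to the fish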;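 also: larvae 5 to 7 days old with five fish per well; signal comes from phospholipase A2 cleavage of quenched PED6 carried via bile; overnight exposure to compound and PED6 before scoring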). The note with it: Zebrafish larvae PED6 lipid processing, fluorescence scoring; screened at 20 µM (by protocol).
Assay [10] in a line: inhibitors of Chlamydomonas gravitaxis, primary screen, whole organism, Chlamydomonas reinhardtii, WT vs cilia-less mutant, absorbance, 96-well (AID 463189;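 active = inhibition at or above 50% relative to wild type and mutant plate controls; inactive = inhibition below 50%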;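 also: 0% = wild type cc124 cells in DMSO and 100% = ciliumless bld1 mutant cells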). Conditions: OD600 absorbance, 2 days, at 10 µM, stronger effect = higher value.
The nature of assay [11]: inhibitors of Sendai virus-induced IRF3 signaling, primary screen, TLR/RLR signaling modifier project, cell-based, Sendai virus stimulus, luciferase, 10K MLSCN set (AID 602276;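 active = inhibition at or above 50% at 10 µM; inactive = inhibition below 50%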;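 also: firefly luciferase from ISG56 promoter only with Renilla not read in this screen; 0% = Sendai virus plus DMSO and 100% = medium plus DMSO without virus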). Conditions: HEK293 RL24 IRF3 luciferase reporter, at 10 µM, stronger effect = higher value. (In a reporter assay the amount or activity of a reporter protein is the signal.)
A short description of assay [12]: inhibitors of poly I:C-induced TLR3 signaling, primary screen, cell-based, poly I:C stimulus, luciferase, 10K MLSCN set (AID 602277;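 active = inhibition of the reporter signal at or above 50%; inactive = inhibition below 50%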). The note with it: HEK293-TLR3 RL24 IRF3 luciferase reporter, at 10 µM, stronger effect = higher value.
[13] abbreviates: measured here: cell density z-score.
Where [14] appears, read: measured here: nuclear c-Myc green intensity z-score.
Where [15] appears, read: measured here: nuclear pErk red intensity z-score, stronger effect = higher value.

Active and inactive are the calls of the source.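 The calls were made as follows, unless noted: active = visual image review flags a hit and inhibition of aggregation exceeds 20%; inconclusive = visual hit but inhibition at or below 20%; inactive = no hit on visual image review.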

The term inhibition denotes the drop in the measured response relative to a control, in per cent.

Chain of Voltage-gated potassium channel subunit beta-2 (Rattus norvegicus) (P62483 whole entry, looked up): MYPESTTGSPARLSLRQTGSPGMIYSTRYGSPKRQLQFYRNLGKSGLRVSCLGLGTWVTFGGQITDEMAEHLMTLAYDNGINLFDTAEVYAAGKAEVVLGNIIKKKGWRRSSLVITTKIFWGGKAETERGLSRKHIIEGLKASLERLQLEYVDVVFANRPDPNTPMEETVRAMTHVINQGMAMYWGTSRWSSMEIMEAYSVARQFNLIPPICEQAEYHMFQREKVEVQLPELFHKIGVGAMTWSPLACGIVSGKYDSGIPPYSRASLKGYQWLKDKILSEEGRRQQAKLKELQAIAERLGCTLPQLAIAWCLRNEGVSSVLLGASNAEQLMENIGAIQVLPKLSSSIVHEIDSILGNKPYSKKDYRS

With `CC(C)CCNC(=O)[C@H](CC(C)C)NC(=O)[C@H]1O[C@@H]1C(=O)O`, the cell count in [1] turned out to be 625. Besides, the inhibition in [1] is -6.9% (inactive); in assay [3], -39.7% (inactive); in [5] it was 9.37% (inactive); in [10], 10.6% (inactive); in assay [11] it was 10.1% (inactive); in assay [12], 34.8% (inactive). The inhibition of aggregation in [2] is 11.7% (inactive). The nuclei count in assay [2] was found to be 98.3%; in [3], 134%. For the same compound, the z-score in [4] (setting [13]) was 0.0708; in [4] (setting [14]) it was 0.541; in [4] (setting [15]) it was 0.76. For the same compound, the fluorescence slope in [6] was -0.496 (inactive). Besides, the NADPH fluorescence slope in assay [7] is -1.1e-05 (inactive). Besides, the slope in [8] was 0.00458 (inactive). The outcome in [9] was inactive.
For the compound `O=C1NC2c3ccccc3C(=O)N2c2c1cnn2-c1ccccc1` (stereo not given), the cell count in assay [1] is 603. Besides, the inhibition in [1] is -7.1% (inactive); in assay [3] it was -48.5% (inactive); in assay [5] it was 7.83% (inactive); in assay [10], 14.6% (inactive); in [11], -6.19% (inactive); in assay [12] it was 6.35% (inactive). In assay [2], the inhibition of aggregation was -11.1% (inactive). Further, the nuclei count in assay [2] worked out at 111%; in assay [3], 146%. Besides, the z-score in assay [4] (setting [13]) is 0.407; in [4] (setting [14]), 0.889; in assay [4] (setting [15]), -0.995. The fluorescence slope in assay [6] was -0.425 (inactive). Also, in [7], the NADPH fluorescence slope was -1.7e-05 (inactive). The slope in assay [8] is 0.00503 (inactive). Besides, the compound was classed as inactive in assay [9].
Turning to `CCCCCC(=O)O[C@]1(C(C)=O)CC[C@H]2[C@@H]3CCC4=CC(=O)CC[C@]4(C)[C@H]3CC[C@@]21C`, in assay [1], the cell count came to 601. The inhibition was -6.9% (inactive) in assay [1]; -58.2% (inactive) in assay [3]; 13.3% (inactive) in [5]; 3.11% (inactive) in [10]; 0.124% (inactive) in [11]; 48% (inactive) in assay [12]. Besides, in [2], the inhibition of aggregation was 2.3% (inactive). Further, the results for the nuclei count in assay [2] and in [3] were 104% and 122%, respectively. The z-score in [4] (setting [13]) is -1.27; in assay [4] (setting [14]), -0.399; in assay [4] (setting [15]), 1.24. For the same compound, the fluorescence slope in assay [6] is -0.444 (inactive). The NADPH fluorescence slope in [7] was -6.6e-05 (inactive). The slope in assay [8] was 0.00545 (inactive). The compound was called inactive in assay [9].
For the compound `CN1C2C=C3C(C#N)=C(N)C(C#N)(C#N)[C@@H](c4ccc(Cl)cc4)[C@@H]3C1CC2` (stereo not given in full), in [1], the cell count is 492. Also, the inhibition in assay [1] is -3.5% (inactive); in assay [3], -63.9% (inactive); in [5], -2.47% (inactive); in [10], 11.6% (inactive); in assay [11], 13.8% (inactive); in assay [12], 29.9% (inactive). Further, in [2], the inhibition of aggregation was 11.7% (inactive). Moreover, the figures for the nuclei count in [2] and in assay [3] were 110% and 120%, respectively. Besides, the z-score in assay [4] (setting [13]) is 1.1; in assay [4] (setting [14]), -0.782; in assay [4] (setting [15]), 0.349. In addition, the fluorescence slope in [6] is -0.517 (inactive). The NADPH fluorescence slope in [7] was -1.7e-05 (inactive). In addition, the slope in assay [8] is 0.00502 (inactive). The compound was classed as inactive in [9].
As for `O=C(CSc1nnc(-c2ccccc2)c(-c2ccccc2)n1)N1CCOCC1`, the cell count in assay [1] was 611. Further, the inhibition was -6.9% (inactive) in assay [1]; -44.9% (inactive) in assay [3]; -3.5% (inactive) in assay [5]; 9.56% (inactive) in [10]; 14.8% (inactive) in assay [11]; 18% (inactive) in assay [12]. In addition, in assay [2], the inhibition of aggregation was 15.5% (inactive). The nuclei count was 96.7% in assay [2] and 134% in [3]. Further, the z-score in [4] (setting [13]) is -0.179; in [4] (setting [14]), -0.654; in assay [4] (setting [15]), 1.26. In addition, the fluorescence slope in assay [6] is -0.397 (inactive). In [7], the NADPH fluorescence slope is -1.1e-05 (inactive). The slope in assay [8] is 0.00498 (inactive). Also, the outcome in [9] was inactive.
